CHX counter = counter-screen for Shiga toxin inhibitors: cycloheximide protein synthesis inhibition; actives 12% (n = 300,000); AID 2314; max response, %; cell reporter, cycloheximide protein synthesis inhibition counterscreen; in the data active means max response mostly above about 13%, no sharp cut-off; inactive means mostly below about 14%; further: read at 38.3 µM for the half of the compounds with a filed dose
Lassa entry inh = blocks Lassa virus binding to or entry into cells. Lassa virus pseudotype entry inhibition, cell reporter. Potency, µM (titrated, usually from 37.9 µM), usual class: inhibitors. actives 1.2% (n = 300,000). AID 540256; calls by dose curve; tested in HEK293 cells; further: nearly all actives have a fitted effect of over 50% in size
Shiga toxin inh = inhibitors of Shiga toxin in Vero cells. Vero cells, Shiga toxin protein synthesis inhibition reporter. actives 9.2% (n = 290,000). inhibition, % at 38.7 µM; in the data active means inhibition mostly above about 28%, no sharp cut-off; inactive means mostly below about 43%
MARV entry inh = inhibitors of Marburg virus binding or cell entry; Marburg virus pseudotyped entry inhibition, cell reporter; AID 540276; Potency, µM (highest dose often 37.8 µM), most hits filed as inhibitors; actives 1.8% (n = 300,000); calls by dose curve; tested in HEK293 cells
FMDV inh = blocks foot and mouth disease virus. FMDV antiviral cell-based qHTS. Potency, µM (series often up to 57.9 µM), usual class: inhibitors. actives 1.2% (n = 410,000). AID 1159524; calls by dose curve; tested in HEK293T cells; further: read-out not given here; nearly all actives have a fitted effect of over 45% in size
HCV inh = inhibitors of hepatitis C virus infection; Potency, µM (highest dose often 41.8 µM), most hits filed as inhibitors; actives 3.4% (n = 340,000); Huh7.5.1 HCVcc-Cre infection, luciferase reporter, 44 h; active means well fitted inhibition curve with a large enough effect; inconclusive means small, poorly fitted or top-dose-only effect, or another doubt; inactive means no such curve, though single readings can be large or run the other way
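Antiviral activity was scored by luciferase reporter output from cells infected with HCVcc-Cre (~0.5 moi) in presence of compound, 44 h infection period, cells seeded 1,000/well 4 h prior.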
A number is an active result; . = inactive; ? = inconclusive; / = not tested or not shown; + = active, no number. Sampled rows, rich in hits. Any-hit rate of the full collection: about 13%.

SMILES	CHX counter	Lassa entry inh	Shiga toxin inh	MARV entry inh	FMDV inh	HCV inh
O=C(NC1CCCCCCC1)NC1CCCCC1	26	?	.	.	.	.
COC(=O)C(C)NC(=O)C1CCCN1S(=O)(=O)c1cc(C)c(Cl)cc1C (centres undefined)	.	.	.	.	.	.
Cc1nn2c(=O)cc(COC(=O)c3ccc(NC(=O)COc4ccc(Cl)cc4)cc3)nc2s1	/	?	/	/	15.8µM	/
CC(=O)c1cccc(NC(=O)CCNC(=O)c2ccccc2Cl)c1	.	.	.	.	.	.
CC(C)CCNC(=O)NC(=O)COc1c(F)c(F)cc(F)c1F	.	.	.	.	.	.
Cn1c(=O)n(/N=C/c2ccccc2)c2ccccc21	.	.	45	.	.	.
O=C(/C=C/c1cccc([N+](=O)[O-])c1)c1ccccc1	/	/	/	.	/	/
COc1ccc(C2=NOC(C(=O)Nc3cccnc3Cl)C2)cc1 (centres undefined)	.	/	.	/	.	.
C/C(=N\NC(=O)c1ccccc1)c1ccc(N2CCCCC2)cc1	48	.	77	.	.	.
Cc1cc(C)c(NC(=S)NC(=O)c2ccc(-c3ccccc3)cc2)c(C)c1	.	8.91µM	.	?	?	.
CCOc1ccc2nc(NC(=O)CCn3cccc3)sc2c1	29	/	86	/	.	.
Cc1ccc(NC(=O)c2ccc(NC(=O)C3CCCCC3C(=O)O)cc2)cc1 (centres undefined)	29.7	/	75.2	/	.	.
O=C(NC(=S)NN1CCOCC1)c1cc(Br)ccc1Cl	/	?	/	.	.	.
COc1cccc(CNC(=O)CN(C)S(=O)(=O)c2ccc(Br)s2)c1	22.4	.	76.0	.	.	.
O=C(NC1CCN(Cc2ccccc2)CC1)c1ccc(S(=O)(=O)NCc2ccco2)cc1	.	.	.	3.55µM	.	3.98µM
OC1(c2ccccn2)COc2ccccc2O1 (centres undefined)	24	.	.	.	.	.
CC[C@H](C)[C@H](NC(=O)[C@H](CC(N)=O)NC(=O)[C@H](CCCCN)NC(=O)[C@H](Cc1ccccc1)NC(=O)[C@H](Cc1ccccc1)NC(=O)[C@H](Cc1cnc[nH]1)NC(=O)[C@@H](N)C(C)C)C(=O)N[C@H](C(=O)N[C@H](C(=O)N1CCC[C@H]1C(=O)N[C@@H](CCCN=C(N)N)C(=O)N[C@H](C(=O)N1CCC[C@H]1C(=O)O)[C@@H](C)O)[C@@H](C)O)C(C)C	.	/	.	/	/	/
Cn1c(N/N=C\c2cccc(O)c2)cc(=O)n(C)c1=O	19.2	.	24.4	.	.	.
COc1ccc(N(C)S(=O)(=O)c2cccc(C(=O)Nc3cc(OC)ccc3OC)c2)cc1	.	?	.	?	?	10µM
COc1ccccc1-c1sc2cc3c(cc2c1C#Cc1cncn1C)OCO3	/	/	/	/	?	0.89µM
CC(C)Cn1c(N)c(C(=O)COC(=O)C2CCCCC2)c(=O)n(C)c1=O	.	.	.	.	?	?
CN(c1ccccc1)S(=O)(=O)c1ccc(C(=O)Nc2ccncc2)cc1	/	.	/	.	?	.
Fc1cccc(CSc2nnc3c(n2)[nH]c2ccccc23)c1	19	/	.	/	.	?
Cc1cccc(-c2cc3nc(C)c(C)c(NCCCn4ccnc4)n3n2)c1	.	.	.	?	?	?
Cc1cccc(NC(=O)CCC(=O)N/N=C/c2ccco2)c1C	.	.	.	?	.	.
SMILES	CHX counter	Lassa entry inh	Shiga toxin inh	MARV entry inh	FMDV inh	HCV inh
Cc1ccc(C)c(NC(=O)C2(C)CCCN2C(=O)C(C)C)c1 (centres undefined)	/	/	/	/	.	/
CS(=O)(=O)NN1C(=O)c2ccccc2NC1c1ccccc1 (centres undefined)	25	.	34	?	.	.
O=C(N/N=C/c1ccc[nH]1)c1ccc(COc2cccc3cccnc23)cc1	34	?	.	?	8.9µM	0.79µM
Cc1ccn(CCC(=O)N2CCc3ccccc32)n1	25	/	.	/	.	.
CCOc1ccc(/C=C/C(=O)Oc2ccccc2)cc1	.	.	.	?	.	.
O=C(Nc1ccc2oc(-c3ccccc3)nc2c1)c1ccccc1F	20	?	59	.	.	?
Cn1cccc1C(=O)NNC(=O)COc1ccccc1F	32.8	.	86.4	.	.	.
Cn1c(=O)c2sccc2n2c(CCCC(=O)NCCc3ccccc3)nnc12	.	/	.	/	.	.
COc1ccc(/C=N/NC(=O)CSc2ccccn2)cc1OC	23	.	30	.	.	.
c1ccc(COc2ccc(OCCN3CCCC3)cc2)cc1	50.2	.	69.2	?	.	.
COc1ccc(C(=O)O/N=C2\CCS(=O)(=O)c3sccc32)cc1	.	/	.	/	.	.
COc1ccc2[nH]c(C(=O)NCCc3ccccc3)cc2c1	32	.	85	?	.	.
COc1cccc(N2CCN(C(=O)c3cc4c(s3)-c3ccccc3OC4)CC2)c1	.	/	.	.	?	.
O=C1Nc2ccccc2C1=Nc1cccc(Cl)c1	.	.	.	.	.	.
CC(=O)c1cccc(NC(=S)NC(=O)c2ccccc2Cl)c1	21	.	83	.	.	.
COc1ccc(N2Cc3cccc(C(=O)O)c3C2=O)cc1	.	/	.	/	.	.
CCC(C(=O)OCC(=O)c1c(N)n(CC(C)C)c(=O)n(C)c1=O)c1ccccc1 (centres undefined)	/	?	/	.	40µM	?
O=C(c1ccc2c(c1)CCCC2)N1CCN(c2nc3c(F)cccc3s2)CC1	/	.	/	/	.	/
CCC(C)Sc1ccc([C@@H]2[C@@H]3C(=O)N(CC)C(=O)[C@@H]3[C@]3(C(=O)OC)CCCCN23)cc1OC (some centres undefined)	/	/	/	/	.	11µM
COc1ccc(-c2c[n+]3c(n2-c2ccc(C)cc2)CCCCC3)cc1	.	5µM	.	7.1µM	?	?
CC(C)=NNc1ncnc2nc[nH]c12	/	.	/	.	.	.
O=C(CCCN1C(=O)c2cccc3cccc(c23)C1=O)N1CCN(c2ccccc2)CC1	.	.	.	.	?	?
O=C(CSc1nc2ccccc2c(=O)n1Cc1ccco1)NCc1ccco1	.	.	.	.	/	10µM
Cc1c(C(=O)NCc2ccc(F)cc2)oc2ccc(S(=O)(=O)N3CCOCC3)cc12	.	/	.	?	?	?
COc1cccc(N2CCN(C(=O)CN3C(=O)NC(C)(c4ccc5ccccc5c4)C3=O)CC2)c1 (centres undefined)	/	?	/	?	?	11µM
SMILES	CHX counter	Lassa entry inh	Shiga toxin inh	MARV entry inh	FMDV inh	HCV inh
Clc1cccc(Cc2c(-c3ccco3)nc3ccc(Br)cn23)c1	/	/	/	/	25.1µM	/
CCc1ccc(S(=O)(=O)c2nnn3c2nc(NCc2cccc(OC)c2)c2cc(Cl)ccc23)cc1	/	/	/	.	.	/
CCN1CCN(c2ccc(N3CCN(S(=O)(=O)c4ccc(C)c([N+](=O)[O-])c4)CC3)nn2)CC1	/	.	/	.	.	?
CCc1cccc(NC(=O)NC2CCCCC2)c1	23	?	.	?	.	.
COC(=O)c1ccccc1NC(=S)NC(=O)CC(C)C	.	.	.	.	.	.
O=C(OCC1CCNCC1)c1ccc(F)cc1	/	/	/	/	.	.
O=C(c1ccc(C(F)(F)F)cc1)C1CCCN(Cc2ccc(CO)o2)C1 (centres undefined)	.	/	.	/	.	.
O=C(O)c1ccccc1C(=O)Nc1cc(-c2ccccc2)[nH]n1	.	.	.	?	.	.
O=c1nc(-c2ccccc2)c2cc(Cl)ccc2[nH]1	.	.	.	.	/	.
Cc1ccc(C(=O)Nc2ccc(N3CCOCC3)cc2)cc1	64.6	.	.	.	/	?
COc1c(OC)c(O)c2c(=O)cc(-c3c(O)cccc3O)oc2c1OC	17.5	/	.	/	.	?

High-throughput results: PubChem, National Center for Advancing Translational Sciences (NCATS)
